Laboratory results reported in PubChem BioAssay (NCI).
The panel holds about 83,000 compounds, 20% with a hit somewhere; the sample as a whole holds those more often.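 Method: cells in 96-well plates; compound added at one concentration; 48 h incubation; percent growth measured; values under 10 scored active.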 Unmarked numbers belong to inactive results. Activity calls are given as the source filed them.

tested on: IGROV1 ovarian; test: NCI-60 one-dose screen, 48 h (100 = growth as untreated, 0 = no growth, -100 = all killed); conditions: 10 µM unless noted

Q: CC(C)(C)c1cc(C=O)cc(C(C)(C)C)c1O was tested. Which growth did it give?
A: Its growth is 106%.

Q: How did the growth turn out when COc1ccc(OC)c(CCn2cncc2-c2c[nH]c3ccccc23)c1 was run?
A: Its growth is 44%.

Q: How did the growth turn out when COCCCN1CC(O)=C(c2nc(-c3ccc(C)cc3)cs2)C1=N was run?
A: Its growth is 54.4%.

Q: With O=C(CCN1CCCC1)Nc1ccc2c(Nc3ccc(Br)cc3)c3ccccc3nc2c1 as the molecule, how does the growth read?
A: Its growth is -21.1% (active).

Q: Which growth does the source give for O=C(Cn1c[n+](CC(=O)c2ccc(-c3ccccc3)cc2)c2ccccc21)Nc1cccc2cccnc12 here?
A: The growth was -38.2% (active).

Q: CCN1Cc2nc3sc(C)c(C)c3c(=O)n2C=C1C was tested. Which growth did it give?
A: The growth was 30.1%.

Q: With Cc1ccc(-n2c3c(c(-c4ccccc4)c2-c2ccccc2)C2=NCCN2C=N3)cc1 as the molecule, how does the growth read?
A: Its growth is 62.6%.

Q: With CCCCC[n+]1ccc(SCC(=O)N(C)c2ccc(Oc3ccccc3)cc2)c2ccccc21 as the molecule, how does the growth read?
A: The growth was 117%.

Q: How did the growth turn out when COc1cc(OC)cc(C(=O)C[n+]2cccc3cc[nH]c32)c1 was run?
A: The growth was 94.2%.

Q: CCOC(=O)[C@@H]1CCCN(S(=O)(=O)c2ccc(S(=O)(=O)N(CC)CC)c(F)c2)C1 was tested. Which growth did it give?
A: Its growth is 93.5%.

Q: For Cn1ccc2c1CC1CN(Cc3ccco3)C(=O)C1C2C(=O)O (stereo not drawn), which growth is on record?
A: Its growth is 104%.

Q: With O=C(NO)c1ccc(-n2nc(-c3ccccc3)c3ccccc32)cc1 as the molecule, how does the growth read?
A: The growth was 44.9%.

Q: For COc1ccc(CC(C)=C(c2ccc(OCCN3CCCCCC3)cc2)c2ccc(OCCN3CCCCCC3)cc2)cc1, which growth is on record?
A: The growth was -77.8% (active).

Q: For Nc1n[nH]c2cccc(C#Cc3cccc(C(=O)Nc4cccc(C(F)(F)F)c4)c3)c12, which growth is on record?
A: The growth was 30.3%.

Q: Cc1ccc(C(=O)/C(=C/c2ccc([N+](=O)[O-])cc2)SCc2ccc(Cl)cc2)cc1 was tested. Which growth did it give?
A: The growth was 74.7%.

Q: For O=C(O)c1ccc2c(c1)C(=O)N(Cc1ccccc1)C2=O, which growth is on record?
A: The growth was 106%.

Q: For O=C1Nc2cc(-c3cccc(O)c3)ccc2/C1=C/c1ccc[nH]1, which growth is on record?
A: The growth was 8.78% (active).

Q: For O=Cc1ccc(-c2cn3ccnc3c(-c3ccc4ncn(Cc5ccccc5)c4c3)n2)cc1, which growth is on record?
A: The growth was 78.7%.

Q: How did the growth turn out when CCc1ccc(CNc2ccc(N3CCOCC3)c(C(=O)O)c2)cc1 was run?
A: The growth was 102%.

Q: Which growth does the source give for O=C(CCN1CCCC1)c1ccc([N+](=O)[O-])cc1 here?
A: The growth was 105%.

Q: How did the growth turn out when CNCCOc1nc2c3cnccc3cc(-c3cc(OC)c(OC)c(OC)c3)c2c2ccncc12 was run?
A: The growth was -16.3% (active).

Q: How did the growth turn out when Nc1c(S(=O)(=O)O)cc2c3c(cccc13)C(=O)OC2=O was run?
A: The growth was 63.7%.

Q: With Oc1ccc(C(c2ccc(O)cc2)c2ccc(Br)cn2)cc1 as the molecule, how does the growth read?
A: The growth was 11.8%.

Q: How did the growth turn out when CCCCOc1ccc(/C=N/Nc2cc(C)nc3ccc(Br)cc23)cc1 was run?
A: The growth was 10%.

Q: For CC1(C)NCCC[C@]2(C)[C@H]3CC(=O)[C@H]4[C@@H]5C[C@](C)(CO)CC[C@]5(C)CC[C@@]4(C)[C@]3(C)CC[C@@H]12, which growth is on record?
A: The growth was 98.1%.

Q: N#Cc1cc(-c2nc3ccccc3s2)c(=O)n(NS(=O)(=O)c2ccccc2)c1N was tested. Which growth did it give?
A: Its growth is 98.7%.

Q: For O=S(=O)(NCCNc1nccc(-c2c(-c3cccc(O)c3)nc3occn23)n1)c1cccc(F)c1, which growth is on record?
A: The growth was 50.5%.

Q: For c1ccc2c(-c3c[nH]c4ccccc34)c3c(cc2c1)[nH]c1ccccc13, which growth is on record?
A: The growth was 69%.

Q: Which growth does the source give for O=C(/C=C(/C=C/c1csc2ccccc12)OB(F)F)/C=C/c1csc2ccccc12 here?
A: Its growth is 11.3%.

Q: How did the growth turn out when Cc1ccc(-c2csc(NC(=O)CSc3nc(-c4ccccc4)cc(=O)[nH]3)n2)cc1 was run?
A: The growth was 77.2%.

Q: CCCC/C=N/NC(=S)NCc1ccccc1 was tested. Which growth did it give?
A: The growth was 110%.

Q: Which growth does the source give for COc1ccc2nc(-c3ccc(-c4noc(-c5cc(OC)c(OC)c(OC)c5)n4)cc3)[nH]c2c1 here?
A: Its growth is 110%.

Q: Fc1ccc(-c2cn3c(nc4ccccc43)c(-c3ccccc3)n2)cc1 was tested. Which growth did it give?
A: The growth was 81.8%.

Q: CCNC(=O)Oc1ccc(/C(=C(\C)c2ccccc2)c2ccc(OCCN3CCCCC3)cc2)cc1 was tested. Which growth did it give?
A: The growth was 79.9%.

Q: Which growth does the source give for CCCCOc1ccc(/C(C)=N/Nc2cc(C)nc3ccc(Br)cc23)cc1 here?
A: Its growth is 85.7%.

Q: With N#Cc1cccc(-c2ccc3c(c2)NC(=O)/C3=C\c2ccc[nH]2)c1 as the molecule, how does the growth read?
A: The growth was 34.2%.

Q: For O=C(NNc1nc2c(F)cccc2n2cccc12)c1cnccn1, which growth is on record?
A: Its growth is 21.1%.

Q: For CN(C)CCC(=O)c1ccc([N+](=O)[O-])cc1, which growth is on record?
A: The growth was 109%.
